Measured values: ChEMBL document CHEMBL3433997, “St. Jude Leishmania screening dataset” (2016)

Target: Solute carrier family 2, facilitated glucose transporter member 1 (Homo sapiens) (UniProt P11166)
Experiment: ST_JUDE_LEISH: Cytotoxicity at 2uM final concentration against transgenic Leishmania Mexicana promastigotes LmGLUT1 that are glucose transport deficient and complemented with the human glucose transporter GLUT1. Activity is measured by DNA content using SYBR green in vitro
Assay type: functional

Chain of Solute carrier family 2, facilitated glucose transporter member 1 (Homo sapiens) (P11166 whole entry): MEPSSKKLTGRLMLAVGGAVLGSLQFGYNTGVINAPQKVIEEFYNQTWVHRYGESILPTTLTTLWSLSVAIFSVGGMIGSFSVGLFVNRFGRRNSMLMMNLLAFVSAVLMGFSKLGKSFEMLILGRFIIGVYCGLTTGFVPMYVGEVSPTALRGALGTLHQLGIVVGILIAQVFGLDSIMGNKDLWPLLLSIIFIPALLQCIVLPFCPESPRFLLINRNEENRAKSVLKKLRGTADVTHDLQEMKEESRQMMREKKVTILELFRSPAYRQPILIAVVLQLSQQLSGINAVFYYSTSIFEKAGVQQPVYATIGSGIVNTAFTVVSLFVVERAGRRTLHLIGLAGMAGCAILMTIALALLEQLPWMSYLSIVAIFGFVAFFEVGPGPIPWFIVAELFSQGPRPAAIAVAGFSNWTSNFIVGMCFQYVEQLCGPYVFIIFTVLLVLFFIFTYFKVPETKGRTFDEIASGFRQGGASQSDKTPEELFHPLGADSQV

Row | Structure (SMILES) | inhibition [%]
1 | CCCCCN1CCCC1CNS(=O)(=O)c1cccc(C(=O)Nc2cccc(C(F)(F)F)c2)c1 (stereo not drawn) | 6.45
2 | O=C(CSc1nc2ccccc2c(=O)n1C1CC1)Nc1cc(C(F)(F)F)ccc1Cl | -0.03
3 | CC(C)CNCc1ccc(-c2cccc(-c3nc4ccccc4[nH]3)c2)cc1 | 1.31
4 | O=C(NCc1cccc(F)c1)Nc1cccc(-c2cccc(-c3nc4cc(C(F)(F)F)ccc4[nH]3)c2)c1 | 0.12
5 | COc1ccc(-c2ccc(NC(=O)c3cccc(Cl)c3)cc2)cc1CN1CCCC1 | 11.7
6 | Nc1nc2c(ncn2COC(COCc2ccccc2)COCc2ccccc2)c(=O)[nH]1.Nc1nc2ncn(COC(COCc3ccccc3)COCc3ccccc3)c2c(=O)[nH]1 | -0.7
7 | CCCC(CNCc1ccc(Cl)c(C(F)(F)F)c1)CNc1nc2cnccc2[nH]1 (stereo not drawn) | 13.5
8 | CCN(CC)CCN(Cc1ccc(-c2ccc(C(F)(F)F)cc2)cc1)C(=O)Cn1c(CCc2cccc(F)c2F)nc(=O)c2cccnc21 | 0.41
9 | COc1cccc(CN2CCC3(CC2)CN(C(=O)Nc2ccc(Cl)c(Cl)c2)C3)c1 | 2.87
10 | CN1CCN(c2cccc(-c3nnc(-c4ccc(OCC(=O)NCc5ccc(C(F)(F)F)cc5)c([N+](=O)[O-])c4)o3)c2)CC1 | 3.75
11 | CNC(=O)c1cnc(Nc2ccc(N3CCN(C)CC3)cc2)nc1Nc1cccc(OC)c1 | 3.74
12 | COc1ccc2nccc([C@@H](O)CN3CCC(NC(=O)c4ccc5cc[nH]c5c4)CC3)c2c1 | 4.43
13 | Nc1cccc(CNCc2cccc(-c3cccc(-c4nc5ccccc5[nH]4)c3)c2)c1 | -1.07
14 | COc1cc(C(=O)NC2CC(C)(C)N(C)C(C)(C)C2)ccc1-c1nc2cc(Cl)c(Cl)cc2[nH]1 | -0.5
15 | Cc1cc(F)ccc1-c1nc(N(C)CCN(C)C(=O)N(C)c2ccccc2)nc2c1ccc(=O)n2-c1c(F)cccc1F | 2.99
16 | CCN(CC)CCN(Cc1ccc(-c2ccc(C(F)(F)F)cc2)cc1)C(=O)Cn1c(CCc2c(F)ccc(F)c2F)nc(=O)c2ccccc21 | 0.63
17 | Cc1[nH]c(C)c(-c2ccc(CCc3ccc(C(F)(F)F)cc3)nc2)c(=O)c1Cl | 2.59
18 | COc1ccc2nccc([C@@H](O)CN3CCC(NC(=O)c4ccc(Cl)c(OC)c4)CC3)c2c1 | 4.62
19 | O=C(Nc1ccc(Cl)cc1)Nc1nc2cc([N+](=O)[O-])ccc2[nH]1 | 0.18
20 | Cc1cc(OCCCNc2nc(NCCc3ccc(O)cc3)nc(N3CCNCC3)n2)c(Cl)c(C)c1Cl | 0.58

Row | Structure (SMILES) | inhibition [%]
21 | Cc1ccccc1C1CCN(C2CCC(NC(=O)/C=C/c3ccc(OC(F)(F)F)cc3)CC2)CC1 (stereo not drawn) | -0.78
22 | CNCCNCc1cccc(-c2ccc(-c3nc4cc(C(F)(F)F)ccc4[nH]3)s2)c1 | 2.35
23 | O=C(c1ccc(-c2cnc3[nH]cc(-c4ccc(C(=O)N5CCOCC5)cc4)c3c2)cc1)N1CCOCC1 | -0.49
24 | CCc1nc(N)nc(N)c1-c1ccccc1 | 2.31
25 | FC(F)(F)c1cnc(Sc2nnc(-c3ccncc3)o2)c(Cl)c1 | -0.19
26 | Cc1ccc(C)c2sc(N3CCN(C(=O)c4ccc([N+](=O)[O-])o4)CC3)nc12 | 28.7
27 | CC(=O)Nc1nc(C(=O)Nc2cccc(-c3cccc(-c4nc5cccc(C)c5[nH]4)c3)c2)cs1 | 6.67
28 | N#CN1CC[C@@H](NS(=O)(=O)Cc2ccc(Cl)c(Cl)c2)C1 | 5.72
29 | COc1ccc2c(NN=Cc3ccccc3Cl)ccnc2c1 | 3.65
30 | O=C(Nc1cccc(C(F)(F)F)c1)c1cccc(S(=O)(=O)NC2CCCN(CC3CCCCC3)C2)c1 (stereo not drawn) | 0.39
31 | COC(=O)CCCOc1cc(Cc2cnc(N)nc2N)cc(OC)c1OC | 7.51
32 | CC(CN(C)C)C(=O)Nc1ccc(-c2ccc(-c3nc4ccccc4[nH]3)cc2)cc1 (stereo not drawn) | 3.03
33 | COc1cccc2cc(C(=O)N[C@@H](CC(C)C)C(=O)NC3CC[C@@H](C)N(C(=O)Nc4ccncc4)CC3=O)oc12 (stereo partly drawn) | 9.49
34 | Cc1ccccc1C1CCN(C2CCC(NC(=O)/C=C/c3ccc4c(c3)OC(F)(F)O4)CC2)CC1 (stereo not drawn) | 0.14
35 | COc1ccc(-n2nc(C(=O)NCc3ccccc3OC)c3ccccc3c2=O)cc1 | 8.08
36 | CN1CCc2ccc(NC(=O)Nc3cccc(C(=O)c4ccccc4)c3)cc2C1 | 3.19
37 | COc1cc2cc(Cc3cnc(N)nc3N)ccc2c(OC)c1OC | 0.96
38 | N=C1SC(=Cc2cn[nH]c2-c2ccc(F)cc2)C(=O)N1c1nccs1 | 0.88
39 | Cc1cc(=NN=Cc2cccc(F)c2)c2cc(F)ccc2[nH]1 | 8.18

Target: Hexose transporter 1 (Plasmodium falciparum) (UniProt O97467)
Experiment: ST_JUDE_LEISH: Cytotoxicity at 2uM final concentration against transgenic Leishmania Mexicana promastigotes LmPfHT that are glucose transport deficient and complemented with the Plasmodium falciparum hexose transporter. Activity is measured by DNA content using SYBR green in vitro
Assay type: functional

Row | Structure (SMILES) | inhibition [%]
40 | CCCCCN1CCCC1CNS(=O)(=O)c1cccc(C(=O)Nc2cccc(C(F)(F)F)c2)c1 (stereo not drawn) | 6.76
41 | O=C(CSc1nc2ccccc2c(=O)n1C1CC1)Nc1cc(C(F)(F)F)ccc1Cl | -2.91
42 | CC(C)CNCc1ccc(-c2cccc(-c3nc4ccccc4[nH]3)c2)cc1 | 9.2
43 | O=C(NCc1cccc(F)c1)Nc1cccc(-c2cccc(-c3nc4cc(C(F)(F)F)ccc4[nH]3)c2)c1 | 2.8
44 | COc1ccc(-c2ccc(NC(=O)c3cccc(Cl)c3)cc2)cc1CN1CCCC1 | 2.9
45 | Nc1nc2c(ncn2COC(COCc2ccccc2)COCc2ccccc2)c(=O)[nH]1.Nc1nc2ncn(COC(COCc3ccccc3)COCc3ccccc3)c2c(=O)[nH]1 | -2
46 | CCCC(CNCc1ccc(Cl)c(C(F)(F)F)c1)CNc1nc2cnccc2[nH]1 (stereo not drawn) | 11.9
47 | CCN(CC)CCN(Cc1ccc(-c2ccc(C(F)(F)F)cc2)cc1)C(=O)Cn1c(CCc2cccc(F)c2F)nc(=O)c2cccnc21 | 2.07
48 | COc1cccc(CN2CCC3(CC2)CN(C(=O)Nc2ccc(Cl)c(Cl)c2)C3)c1 | 3.53
49 | CN1CCN(c2cccc(-c3nnc(-c4ccc(OCC(=O)NCc5ccc(C(F)(F)F)cc5)c([N+](=O)[O-])c4)o3)c2)CC1 | 3.68
50 | CNC(=O)c1cnc(Nc2ccc(N3CCN(C)CC3)cc2)nc1Nc1cccc(OC)c1 | 2.74
51 | COc1ccc2nccc([C@@H](O)CN3CCC(NC(=O)c4ccc5cc[nH]c5c4)CC3)c2c1 | 4.82
52 | Nc1cccc(CNCc2cccc(-c3cccc(-c4nc5ccccc5[nH]4)c3)c2)c1 | 1.34
53 | COc1cc(C(=O)NC2CC(C)(C)N(C)C(C)(C)C2)ccc1-c1nc2cc(Cl)c(Cl)cc2[nH]1 | 1.21
54 | Cc1cc(F)ccc1-c1nc(N(C)CCN(C)C(=O)N(C)c2ccccc2)nc2c1ccc(=O)n2-c1c(F)cccc1F | 3.18
55 | CCN(CC)CCN(Cc1ccc(-c2ccc(C(F)(F)F)cc2)cc1)C(=O)Cn1c(CCc2c(F)ccc(F)c2F)nc(=O)c2ccccc21 | 1.87
56 | Cc1[nH]c(C)c(-c2ccc(CCc3ccc(C(F)(F)F)cc3)nc2)c(=O)c1Cl | 3.29
57 | COc1ccc2nccc([C@@H](O)CN3CCC(NC(=O)c4ccc(Cl)c(OC)c4)CC3)c2c1 | 7.71
58 | O=C(Nc1ccc(Cl)cc1)Nc1nc2cc([N+](=O)[O-])ccc2[nH]1 | 0.01
59 | Cc1cc(OCCCNc2nc(NCCc3ccc(O)cc3)nc(N3CCNCC3)n2)c(Cl)c(C)c1Cl | 1.22

Row | Structure (SMILES) | inhibition [%]
60 | Cc1ccccc1C1CCN(C2CCC(NC(=O)/C=C/c3ccc(OC(F)(F)F)cc3)CC2)CC1 (stereo not drawn) | -1.35
61 | CNCCNCc1cccc(-c2ccc(-c3nc4cc(C(F)(F)F)ccc4[nH]3)s2)c1 | 3.82
62 | O=C(c1ccc(-c2cnc3[nH]cc(-c4ccc(C(=O)N5CCOCC5)cc4)c3c2)cc1)N1CCOCC1 | -1.48
63 | CCc1nc(N)nc(N)c1-c1ccccc1 | 2.67
64 | FC(F)(F)c1cnc(Sc2nnc(-c3ccncc3)o2)c(Cl)c1 | -5.1
65 | Cc1ccc(C)c2sc(N3CCN(C(=O)c4ccc([N+](=O)[O-])o4)CC3)nc12 | 38.4
66 | CC(=O)Nc1nc(C(=O)Nc2cccc(-c3cccc(-c4nc5cccc(C)c5[nH]4)c3)c2)cs1 | 1.89
67 | N#CN1CC[C@@H](NS(=O)(=O)Cc2ccc(Cl)c(Cl)c2)C1 | 4.08
68 | COc1ccc2c(NN=Cc3ccccc3Cl)ccnc2c1 | 4.27
69 | O=C(Nc1cccc(C(F)(F)F)c1)c1cccc(S(=O)(=O)NC2CCCN(CC3CCCCC3)C2)c1 (stereo not drawn) | 0.03
70 | COC(=O)CCCOc1cc(Cc2cnc(N)nc2N)cc(OC)c1OC | 6.32
71 | CC(CN(C)C)C(=O)Nc1ccc(-c2ccc(-c3nc4ccccc4[nH]3)cc2)cc1 (stereo not drawn) | 3.01
72 | COc1cccc2cc(C(=O)N[C@@H](CC(C)C)C(=O)NC3CC[C@@H](C)N(C(=O)Nc4ccncc4)CC3=O)oc12 (stereo partly drawn) | 4.38
73 | Cc1ccccc1C1CCN(C2CCC(NC(=O)/C=C/c3ccc4c(c3)OC(F)(F)O4)CC2)CC1 (stereo not drawn) | 5.21
74 | COc1ccc(-n2nc(C(=O)NCc3ccccc3OC)c3ccccc3c2=O)cc1 | 6.04
75 | CN1CCc2ccc(NC(=O)Nc3cccc(C(=O)c4ccccc4)c3)cc2C1 | 2.01
76 | COc1cc2cc(Cc3cnc(N)nc3N)ccc2c(OC)c1OC | -0.27
77 | N=C1SC(=Cc2cn[nH]c2-c2ccc(F)cc2)C(=O)N1c1nccs1 | 2.1
78 | Cc1cc(=NN=Cc2cccc(F)c2)c2cc(F)ccc2[nH]1 | 9.63
